# In PubChem BioAssay (NCI):
# This is part of a sample that, as a whole, favours compounds with a hit. Of some 83,000 tested, about 20% had one in any assay.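 Compound tested at a single concentration for 48 hours in 96-well plates; a percent growth value below 10 was scored as active.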 Values without a mark were called inactive. Calls of active or inactive are those of the source.
# Test system: HL-60(TB) leukemia
# Test: NCI-60 one-dose screen, 48 h (100 = growth as untreated, 0 = no growth, -100 = all killed)
# Conditions: 10 µM unless noted
row,Structure (SMILES),growth
1,COc1ccc(/C=c2\sc3n(c2=O)NC2C(N=3)N(C)C(=O)N2C)cc1 (centres undefined),98.4%
2,N#CC1(C#N)C(c2cccs2)NC(c2cccs2)C1(C#N)C#N (centres undefined),99%
3,COc1cc(Nc2nc3ccccc3cc2C(=O)Nc2ccc(F)c(F)c2)cc(OC)c1OC,19.8%
4,O=C(O)CCCCCCCCCCN1C(=O)/C(=C2/C(=O)N(CC(=O)O)c3ccc(Br)cc32)SC1=S,9.25% (active)
5,O=C(/C=C/c1ccccc1)Nc1ncc(Cc2ccccc2Cl)s1,-10.1% (active)
6,CCOC(=O)c1cc(C(=O)c2ccc(F)cc2F)n2ccccc12,96.4%
7,CC1C=CC(OC(=O)C(C)(O)CCC(O)(C(=O)OC2CC(O)C(C(C)C)CC2(C)O)C(C)C)(C(C)C)CC1 (centres undefined),-50.8% [4.63 µM] (active)
8,CCCOC(=O)c1nc(N(CC2CCCCC2)C(=O)NC)sc1/N=C/c1ccccc1,-9.46% (active)
9,NNc1c2ccccc2nc2ccccc12,9.09% (active)
10,COc1cc(NC(=O)C2=C(C)NC(C)=C(C(=O)Nc3cc(OC)c(Cl)cc3OC)C2c2cccc([N+](=O)[O-])c2)c(OC)cc1Cl,15.5%
11,CC1CCCCN1S(=O)(=O)c1ccc(CN=C=S)cc1 (centres undefined),75.9%
12,Cc1ccc(S(=O)(=O)N/N=C2\CC3CCC2C3)cc1 (centres undefined),98.5%
13,CCN(CC)CCOC(=O)c1ccc(NC(=O)Nc2cccc(Cl)c2)cc1,103%
14,CN(C)c1ccc(/C=N\NC(=O)c2ccc3nc(-c4ccc(Cl)cc4)[nH]c3c2)cc1,37.4%
